From PubChem BioAssay AID1159580 (chemical genetic matrix, 2015)
Values joined by “and” are separate entries in the source; they are usually repeats but may differ in a detail not shown here. Identical values can stand only once. The whole screen tested about 5,500 compounds, of which about 2,000 (36%) were called active. Not shown: some 18% with an inconclusive outcome. Rule as the data show it: active = normalized growth mostly below about 0.91 (no sharp cut-off); inconclusive = no clear call, values can overlap the other calls; inactive = mostly above about 0.92. The list shows a part of the results.

Assay: chemical genetic growth profiling, strain panel (AID 1159580);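 also: tested at 20 µM; growth read once vehicle control cultures reached saturation at 30 °C; 1 = growth at the plate median or of vehicle wells; lower values mean less growth of the strain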
Details: S. cerevisiae deletion strains, growth OD

Measured: normalized growth

COP(=S)(OC)SCn1nnc2ccccc2c1=O
inactive: locus YAL013W, strain DEP1, stronger effect = lower value 0.987 | locus YAL021C, strain ccr4, stronger effect = lower value 1 | locus YAL026C, strain drs2, stronger effect = lower value 1 | locus YAL030W, strain snc1, stronger effect = lower value 1.03 | locus YBL061C, strain skt5, stronger effect = lower value 1.01 | locus YBR009C, strain hhf1, stronger effect = lower value 1 | locus YBR021W, strain FUR4, stronger effect = lower value 0.887 | locus YBR023C, strain chs3, stronger effect = lower value 0.997 | locus YBR171W, strain sec66, stronger effect = lower value 1.01 | locus YBR229C, strain ROT2, stronger effect = lower value 0.955 | locus YBR231C, strain swc5, stronger effect = lower value 1 | locus YBR279W, strain paf1, stronger effect = lower value 0.992 | locus YCL011C, strain gbp2, stronger effect = lower value 1 | locus YCL016C, strain dcc1, stronger effect = lower value 0.994 | locus YCL029C, strain bik1, stronger effect = lower value 0.974 | locus YCL061C, strain MRC1, stronger effect = lower value 0.996 | locus YCL069W, strain vba3, stronger effect = lower value 1.02 | locus YCR088W, strain abp1, stronger effect = lower value 1.02 | locus YDL005C, strain med2, stronger effect = lower value 1 | locus YDL035C, strain GPR1, stronger effect = lower value 0.921 | locus YDL040C, strain nat1, stronger effect = lower value 1.01 | locus YDL074C, strain BRE1, stronger effect = lower value 0.9 | locus YDL101C, strain DUN1, stronger effect = lower value 0.966 | locus YDL134C, strain PPH21, stronger effect = lower value 0.985 | locus YDL185W, strain tfp1, stronger effect = lower value 0.948 | locus YDL192W, strain arf1, stronger effect = lower value 0.976 | locus YDR001C, strain nth1, stronger effect = lower value 1.02 | locus YDR069C, strain doa4, stronger effect = lower value 0.96 | locus YDR101C, strain arx1, stronger effect = lower value 0.986 | locus YDR137W, strain rgp1, stronger effect = lower value 0.985 | locus YDR150W, strain NUM1, stronger effect = lower value 0.971 | locus YDR159W, strain sac3, stronger effect = lower value 0.927 | locus YDR162C, strain NBP2, stronger effect = lower value 0.963 | locus YDR195W, strain ref2 1.06 | locus YDR297W, strain sur2, stronger effect = lower value 0.998 | locus YDR318W, strain mcm21, stronger effect = lower value 0.972 | locus YDR334W, strain swr1, stronger effect = lower value 1.01 | locus YDR335W, strain msn5, stronger effect = lower value 1 | locus YDR388W, stronger effect = lower value 0.979 | locus YDR392W, strain spt3, stronger effect = lower value 1.03 | locus YDR502C, strain sam2, stronger effect = lower value 0.98 | locus YEL003W, strain gim4, stronger effect = lower value 0.984 | locus YEL037C, strain rad23, stronger effect = lower value 1.01 | locus YEL061C, strain CIN8 (second series), stronger effect = lower value 1.01 | locus YEL061C, strain CIN8, stronger effect = lower value 0.985 | locus YER015W, strain faa2, stronger effect = lower value 1 | locus YER016W, strain bim1, stronger effect = lower value 1.02 | locus YER110C, stronger effect = lower value 0.97 | locus YER111C, strain swi4, stronger effect = lower value 0.996 | locus YER155C, strain BEM2 (second series), stronger effect = lower value 0.999 | locus YER155C, strain BEM2, stronger effect = lower value 0.993 | locus YER167W, strain BCK2, stronger effect = lower value 0.989 | locus YFR010W, strain ubp6, stronger effect = lower value 0.98 | locus YGL078C, strain dbp3, stronger effect = lower value 0.997 | locus YGL086W, strain mad1, stronger effect = lower value 0.992 | locus YGL167C, strain pmr1, stronger effect = lower value 0.992 | locus YGL173C, strain kem1, stronger effect = lower value 1 | locus YGL227W, strain vid30, stronger effect = lower value 0.997 | locus YGL240W, strain doc1, stronger effect = lower value 0.904 | locus YGL248W, strain PDE1, stronger effect = lower value 0.953 | locus YGL253W, strain hxk2, stronger effect = lower value 0.993 | locus YGR078C, strain PAC10, stronger effect = lower value 0.953 | locus YGR135W, strain pre9, stronger effect = lower value 0.969 | locus YGR229C, strain SMI1, stronger effect = lower value 0.956 | locus YGR252W, strain gcn5, stronger effect = lower value 0.824 | locus YHR013C, strain ard1, stronger effect = lower value 0.913 | locus YHR027C, strain rpn1, stronger effect = lower value 1.02 | locus YHR030C, strain SLT2, stronger effect = lower value 0.973 and 0.958 | locus YHR079C, strain IRE1 (second series), stronger effect = lower value 0.983 | locus YHR079C, strain IRE1, stronger effect = lower value 0.979 | locus YHR094C, strain hxt1, stronger effect = lower value 0.99 | locus YHR129C, strain ARP1, stronger effect = lower value 0.967 | locus YHR142W, strain chs7, stronger effect = lower value 0.987 | locus YHR200W, strain rpn10, stronger effect = lower value 0.99 | locus YIL066C, strain RNR3, stronger effect = lower value 0.935 | locus YIL073C, strain SPO22, stronger effect = lower value 0.963 | locus YIL125W, strain kgd1, stronger effect = lower value 0.979 | locus YIR030C, strain dcg1, stronger effect = lower value 0.992 | locus YJL092W, strain hpr5, stronger effect = lower value 1.01 | locus YJL095W, strain BCK1 (second series), stronger effect = lower value 1 | locus YJL095W, strain BCK1, stronger effect = lower value 0.974 and 0.949 | locus YJL115W, strain asf1, stronger effect = lower value 0.991 | locus YJL129C, strain trk1, stronger effect = lower value 1.02 | locus YJL134W, strain LCB3, stronger effect = lower value 0.979 | locus YJL154C, strain vps35, stronger effect = lower value 1.02 | locus YJL164C, strain tpk1, stronger effect = lower value 0.984 | locus YJL166W, strain qcr8, stronger effect = lower value 1.01 | locus YJL168C, strain set2, stronger effect = lower value 0.982 | locus YJL187C, strain SWE1 (second series), stronger effect = lower value 0.977 | locus YJL187C, strain SWE1, stronger effect = lower value 1.01 | locus YJR043C, strain POL32, stronger effect = lower value 0.953 | locus YJR066W, strain TOR1, stronger effect = lower value 0.905
